Marburg entry inh: Marburg virus entry inhibition. Potency, µM (series often up to 37.8 µM), actives largely listed as inhibitors. 300,000 compounds, 1.8% hits. Marburg virus pseudotyped entry inhibition, cell reporter. AID 540276; calls by dose curve; tested in HEK293 cells
FMDV antiviral: antivirals against foot and mouth disease virus; 410,000 compounds, 1.2% hits; AID 1159524; Potency, µM (highest dose often 57.9 µM), most hits filed as inhibitors; FMDV antiviral cell-based qHTS; calls by dose curve; tested in HEK293T cells; also: read-out not given here; nearly all actives have a fitted effect of over 45% in size
HCMV inh: blocks human cytomegalovirus replication; HFF cells, HCMV-luciferase reporter, 72 h; active compounds read low; activity change, negative = inhibition, % at 57.5 µM; 410,000 compounds, 4.5% hits; in the data active = activity change below about -60%; inconclusive = no clear call, values can overlap the other calls; inactive = above about -39%
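Screen run at 2 compound doses on HFFs infected with reporter HCMV, MOI 1 PFU/cell. Luciferase activity from cell lysates at 72 h post infection gave inhibition relative to buffer-only and Salinomycin wells.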
LASV entry inh: blocks Lassa virus binding to or entry into cells. Lassa virus pseudotype entry inhibition, cell reporter. 300,000 compounds, 1.2% hits. AID 540256. Potency, µM (titrated, usually from 37.9 µM), actives largely listed as inhibitors; calls by dose curve; tested in HEK293 cells; also: nearly all actives have a fitted effect of over 50% in size
Numbers stand for hits; – = inactive; ? = inconclusive; · = no result shown. Shown are actives, neighbours in structure and some others; about 6.2% of the full set was active somewhere.

SMILES	Marburg entry inh	FMDV antiviral	HCMV inh	LASV entry inh
COc1ccc(CCNS(=O)(=O)c2cc(/C=C/C(=O)O)ccc2C)cc1OC	–	–	–	–
COc1cccc2cc(-c3nnc(-c4ccccc4)o3)c(=O)oc12	?	–	–	–
COc1ccc(N2CC(C(=O)Nc3nccs3)CC2=O)cc1 (stereo not drawn)	–	–	-78.1	–
O=C(c1nc(-c2ccc(Cl)cc2)n2c1CCCCC2)N1CCN(c2ccc(F)cc2)CC1	·	–	–	–
CCSc1nc2c([nH]c3ccccc32)c(=O)n1-c1cccc(OC)c1	·	–	-63	?
O=C(NCc1ccc(Cl)cc1)C(=O)c1cn(CC(=O)N2CCOCC2)c2ccccc12	·	–	-87	·
CCOC(=O)C1CCN(S(=O)(=O)c2c(Cl)ccc3nonc23)CC1	·	·	-113.0	·
COc1ccc(-n2nc(C#N)c(Cl)cc2=O)cc1	3.2µM	22µM	-101	?
COc1ccccc1NC(=S)N1CCN(C/C=C/c2ccccc2)CC1	–	?	-72	–
Cc1cc(C)n(S(=O)(=O)/C=C/c2ccccc2)n1	5.2µM	–	-67	?
Cc1ccc(SCC(=O)Nc2ccccc2C(=O)N2CCOCC2)cc1	?	–	-71	–
CCSc1nnc(-c2ccc(Cl)cc2Cl)o1	–	–	–	?
CCCCn1c(SCc2cccc([N+](=O)[O-])c2)nc2ccsc2c1=O	–	?	?	?
Cc1cc(NC(=O)COC(=O)c2nccnc2N)n(-c2ccccc2)n1	–	–	–	–
COc1ccc(OC)c(CCNC(=O)c2csc3c2CCCCC3)c1	?	–	-62.3	·
COc1ccccc1NS(=O)(=O)c1ccc(C)c(C(=O)NC2CCN(Cc3ccccc3)CC2)c1	?	?	-76	?
CCC1(CCc2ccncc2)C(=O)NC(=O)NC1=O	–	–	–	–
Cc1ccc(Sc2ncnc3onc(C)c23)cc1	?	17.8µM	–	–
CCOc1ccc(NC(=O)CN2C(=O)CCSc3ccc(S(=O)(=O)N4CCCC4)cc32)cc1	·	?	–	–
O=C1/C(=C/c2ccncc2)SC(=S)N1Nc1ccccc1	?	20µM	–	–
O=C(NC(=S)N(CCCCO)C1CCCCC1)c1sc2ccccc2c1Cl	13µM	·	?	?
CCOc1cccc2cc(C(=O)NCc3ccccc3)c(=N)oc12	·	–	·	·
O=c1cc(CN2CCCCC2)nc(C2CC2)[nH]1	–	–	–	?
COC(=O)N1C(=O)[C@@](c2ccccc2)(C2CCCC2)N1C(=O)OC	·	20µM	–	·
CC1CCCCN1Cc1nc2c(c(=O)n(C)c(=O)n2C)n1CCc1ccccc1 (stereo not drawn)	–	–	-67	–
SMILES	Marburg entry inh	FMDV antiviral	HCMV inh	LASV entry inh
Cc1ccc(N=Nc2ccc(C)cc2NC(=O)Nc2ccccc2F)cc1	·	–	-67	·
COc1cc2c(cc1OC)CN(S(C)(=O)=O)CC2	·	–	-85	·
CCc1cc(=O)oc2cc(C)cc(OCC(=O)NCc3cccnc3)c12	·	–	–	·
O=C(Nc1nc2ccc3ccccc3c2s1)c1ccc(N2CCCCC2)c([N+](=O)[O-])c1	–	–	?	–
O=C(Nc1cccc(S(=O)(=O)N2CCCCC2)c1)c1ccc2c(=O)n3c(nc2c1)CCCCC3	3.2µM	3.2µM	-88	?
COC(=O)c1sc(NC(=O)c2cc3nc(-c4ccc(Br)cc4)cc(C(F)(F)F)n3n2)c(C(=O)OC)c1C	·	–	–	–
CCC(C)NC(=O)CSc1c2c(nc3ccccc13)CCCC2 (stereo not drawn)	?	25.1µM	–	–
CCOc1ccc(N(CC(=O)Nc2ccc(F)c(F)c2)S(=O)(=O)c2c(C)noc2C)cc1	–	–	-63	–
O=C(Nc1ccc(Br)cc1)c1ccc(F)c(S(=O)(=O)N2CCN(c3ccccn3)CC2)c1	?	?	-89	?
COc1cc(CNc2ccc3c(c2)ncn3C(C)C)cc(OC)c1OC	?	–	–	–
CCN(CC)c1ccc(NC(=O)c2cccc(OC)c2)c(C)c1	?	–	–	?
CC(C)NC(=O)NC(=O)COc1ccc(Br)cc1Br	6.5µM	–	–	7.3µM
COc1ccccc1NC(=O)CCC(=O)Nc1nnc(C2CCCCC2)s1	–	–	–	–
O=C1CCCCC1c1cccc2ccccc12 (stereo not drawn)	?	–	–	–
CCOC(=O)c1ccc(NC(=O)C2(N3C(=O)c4ccccc4C3=O)CCCC2)cc1	–	–	?	?
CCOC(=O)Nc1cc(OC)cc2ccc(C)nc12	·	–	–	·
COCCCNC(=O)c1oc2c(c1C)-c1nn(Cc3ccc(Cl)cc3)cc1CC2	·	–	–	–
Cc1cnc(NC(=O)CCCc2nc3ccccc3s2)s1	?	–	-101	?
N/C(=N\OC(=O)c1ccc(=O)n(Cc2ccccc2)c1)c1ccccn1	?	–	–	?
O=C(c1ccc2c(c1)OCO2)N1CCCCC1	·	–	·	·
COc1ccccc1NC(=O)C(=O)Nc1ccccn1	?	·	–	?
COc1ccc(NC(=O)c2cc([N+](=O)[O-])ccc2O)cc1	·	6.3µM	-102	·
O=C(N/N=C/c1sc(N2CCOCC2)nc1-c1ccccc1)c1cccc(S(=O)(=O)N2CCCC2)c1	?	?	-112	?
NNC(=O)c1cc(C23CC4CC(CC(C4)C2)C3)nc2ccccc12	·	–	–	·
Cc1ccc(/C=C/C(=O)OCC(=O)N2CC(=O)Nc3ccccc32)o1	–	–	–	–
SMILES	Marburg entry inh	FMDV antiviral	HCMV inh	LASV entry inh
O=C(c1cc(S(=O)(=O)N2CCN(c3ccccc3)CC2)ccc1Cl)N1CCCC(C(F)(F)F)C1 (stereo not drawn)	?	?	-82	?
Cc1ccc(NC(=O)c2cc3c(s2)CCCC3)cc1S(=O)(=O)Nc1ccccc1Cl	?	–	-81.7	11.2µM
COc1ccc(NC(=O)Nc2cc(C)ccc2F)cc1	?	·	–	–
Cn1cnc([N+](=O)[O-])c1S(=O)(=O)Oc1ccc(Cl)cc1	11µM	20µM	–	?
CN(C)CCNc1nc(-c2ccco2)c2c(c1C#N)CC(C)(C)OC2	–	–	-100.4	–
Cc1ccc(C)c2sc(N3CCN(C(=O)c4ccc([N+](=O)[O-])o4)CC3)nc12	13µM	?	–	?
Cc1cc(Nc2ccc(F)cc2)nc(-n2nc(C)cc2C)n1	·	–	-83.4	–
COc1ccc(NC(=O)CSc2nc3ccccc3n2-c2ccccc2)c([N+](=O)[O-])c1	11.6µM	–	–	?
CC1(C2CCC3C4CCC5CC6(CCC5(C)C4C(=O)CC32C)OCCO6)OCCO1 (stereo not drawn)	?	–	-99	–
O=C(O)CCSc1nc2ccccc2n1-c1ccccc1	–	–	–	–
COc1ccc(OC)c(S(=O)(=O)N(C)CC(=O)N2CCN(c3ccccc3F)CC2)c1	–	–	–	–
CCOC(=O)C1CCN(C(=O)CN2C(=O)NC3(CCCCC3)C2=O)CC1	·	–	–	·
CCOC(=O)c1[nH]c2ccc(OC)cc2c1NC(=S)N1CCN(c2cccc(C)c2C)CC1	2.2µM	–	–	?
COc1cccc(OCc2cc(C(=O)N3CCC(c4ccncc4)CC3)no2)c1	?	–	-89	?
